{"source": "PubChem BioAssay (NCI)", "note": "The panel holds about 79,000 compounds, 15% with a hit somewhere; the sample as a whole holds those more often. Unmarked numbers belong to inactive results. Activity calls are given as the source filed them. Cut-off read from the data, not from the text of the source: active = growth inhibition above about 70%; inactive = the rest.", "data": [{"assay": "NCI Yeast Anticancer Drug Screen. Data for the bub3 strain (AID 167)", "details": "S. cerevisiae bub3 mutant strain, at 5.0 µM (retest, dose inferred, filed as 0.5), active compounds read high", "summary_of_the_method": "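Part of a panel of yeast mutants defective in DNA damage repair or cell cycle regulation. Each strain is grown with compound, and inhibition is calculated relative to solvent-treated cultures.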", "values": [{"smiles": "Clc1ccc(-c2nc3ccc(Cl)cc3[nH]2)cc1", "growth inhibition": "19%"}, {"smiles": "O=C1c2ccccc2NC(=O)C2C1C(c1ccccc1)CC2(O)c1ccccc1", "note": "(stereo not given)", "growth inhibition": "-27%"}, {"smiles": "COc1ccc(CC2C(=O)NC(C)C(=O)N(C)C3Cc4ccc(cc4)Oc4cc(ccc4O)CC(C(=O)NC(C)C(=O)NC(C)C(=O)N2C)N(C)C3=O)cc1", "note": "(stereo not given)", "growth inhibition": "16%"}, {"smiles": "O=C1c2cccnc2-c2nccc3c2c1nc1cc(Br)ccc13", "growth inhibition": "88% (active)"}, {"smiles": "CCN(C(=O)O)c1ccc(/C=C/c2ccnc3ccccc23)cc1", "growth inhibition": "-17%"}, {"smiles": "O=C(/C=C/c1cccc(Cl)c1)c1ccccc1", "growth inhibition": "-30%"}, {"smiles": "O.O.O=C(O)C(O)C(O)C(OC1OC(CO)C(O)C(O)C1O)C(O)CO.O=C(O)C(O)C(O)C(OC1OC(CO)C(O)C(O)C1O)C(O)CO.[NH-]C1CCCCC1[NH-].[Pt+2]", "note": "(stereo not given)", "growth inhibition": "-2%"}, {"smiles": "O=C(N=c1sc2ccccc2s1)N=c1sc2ccccc2s1", "growth inhibition": "-11%"}, {"smiles": "Cc1ccsc1/C=N/Nc1ccc2ccccc2n1", "growth inhibition": "42%"}, {"smiles": "CC(C)(C)C1=NC(=S)SC2=NC(=O)C3(NN21)c1ccccc1-c1ccccc13", "growth inhibition": "-11%"}, {"smiles": "COC(=O)c1ccc(OC)cc1", "growth inhibition": "3%"}, {"smiles": "Cc1ccc(/C=C2\\CN(C)CC3=C2NC(=S)NC3c2ccc(C)cc2)cc1", "note": "(stereo not given)", "growth inhibition": "-10%"}, {"smiles": "O=C1NC(=O)/C(=C/C=C/c2ccccc2)S1", "growth inhibition": "61%"}, {"smiles": "Nc1ccc(Cc2ccc(N)cc2[N+](=O)[O-])c([N+](=O)[O-])c1", "growth inhibition": "-4%"}, {"smiles": "COc1ccccc1/C=C\\C(=O)c1ccccc1", "growth inhibition": "5%"}, {"smiles": "NNC(=S)NN/C=C(\\C=Nc1ccccc1)[N+](=O)[O-]", "growth inhibition": "-6%"}, {"smiles": "CCCCCCCCCCCCCCCCCO", "growth inhibition": "10%"}, {"smiles": "COc1cc(C(c2cc3c(cc2O)OCO3)N2CCOCC2)cc(OC)c1OC", "note": "(stereo not given)", "growth inhibition": "2%"}, {"smiles": "O=C1OCc2cccc3cccc1c23", "growth inhibition": "11%"}, {"smiles": "CSC(=S)NNC(C)c1nccc2ccccc12", "note": "(stereo not given)", "growth inhibition": "-7%"}, {"smiles": "N#Cc1c(Cl)nc2ccccc2c1N=[N+]=[N-]", "growth inhibition": "-8%"}, {"smiles": "CC(C)(C)CC(C)(C)c1ccc(OCCSC(=N)N)cc1", "growth inhibition": "99% (active)"}, {"smiles": "COC1CCC(O)C(CO)O1", "note": "(stereo not given)", "growth inhibition": "99% (active)"}, {"smiles": "CC(=O)N(C1=C(Cl)C(=O)c2ccccc2C1=O)c1ccc(Cl)cc1", "growth inhibition": "97% (active)"}, {"smiles": "Cc1nc(N2N=C(c3ccc(Cl)cc3)CCC2=O)sc1[N+](=O)[O-]", "growth inhibition": "10%"}, {"smiles": "Cn1c2c(c3ccccc31)CCN1C[C@@H]3CCCC[C@H]3C[C@@H]21", "growth inhibition": "2%"}, {"smiles": "Cn1cc(NC(=O)Nc2cc(C(=O)Nc3cc(C(=O)Nc4ccc5cc(S(=O)(=O)O)cc(S(=O)(=O)O)c5c4)n(C)c3)n(C)c2)cc1C(=O)Nc1cc(C(=O)Nc2ccc3cc(S(=O)(=O)O)cc(S(=O)(=O)O)c3c2)n(C)c1", "growth inhibition": "44%"}, {"smiles": "CC(=O)Oc1c(Cl)cc(Cl)cc1C(c1cc(Cl)cc(Cl)c1OC(C)=O)C(Cl)(Cl)Cl", "growth inhibition": "-3%"}, {"smiles": "CCCCCc1ccc2cc(C(=O)O)[nH]c2c1", "growth inhibition": "1%"}, {"smiles": "C/C(=N/O)c1cc([N+](=O)[O-])c(O)cc1O", "growth inhibition": "-35%"}, {"smiles": "CCOC(=O)CNC(=O)Sc1ccc(C(C)(C)C)cc1C", "growth inhibition": "14%"}, {"smiles": "S=C(N/N=C1\\C=Cc2ccccc2C1)N/N=C1\\C=Cc2ccccc2C1", "growth inhibition": "-3%"}, {"smiles": "Cc1cccc(Nc2c3c(nc4ccccc24)CCCCC3)c1", "growth inhibition": "-1%"}, {"smiles": "Cc1ccc(NS(=O)(=O)c2ccc(C)cc2)cc1", "growth inhibition": "-6%"}, {"smiles": "CCOC(=O)C(=CNC(=S)Nc1c(CC)cccc1C(C)(C)C)C(=O)OCC", "growth inhibition": "-11%"}, {"smiles": "COC1/C=C/OC2(C)Oc3c(C)c(OC(C)=O)c4c(c3C2=O)C(=O)C=C(NC(=O)/C(C)=C\\C=C\\C(C)C(O)C(C)C(O)C(C)C(OC(C)=O)C1C)C4=O", "note": "(stereo not given)", "growth inhibition": "0%"}, {"smiles": "O=C(O)c1ccc(/C=C2\\COc3ccccc3C2=O)cc1", "growth inhibition": "24%"}, {"smiles": "Cc1c2c(c(C)c3ccncc13)S(=O)(=O)c1ccccc1-2", "growth inhibition": "41%"}, {"smiles": "Oc1c(Cl)cc(Cl)c2cccnc12", "growth inhibition": "64%"}, {"smiles": "Cc1ccc(S(=O)(=O)Nc2ccc3c(c2)C(=O)c2ccccc2-3)cc1", "growth inhibition": "6%"}]}]}
